Results on 67 molecules are retold here after ChEMBL document CHEMBL4513216, “Probing the Open Global Health Chemical Diversity Library for Multistage-Active Starting Points for Next-Generation Antimalarials” (ACS Infect Dis, 2020).

The structures appear in SMILES notation. In all, about 69,000 compounds went through this assay and about 8,600 (12%) showed an effect of 50% or more. Many of the other results were omitted from the sample, so strong results are more common in it than they were.

In this experiment the test system is Plasmodium berghei. Nature of the experiment: Screen against P. berghei liver stage (PbLuc), transformed with Luciferase, at 10uM. The following applies: tested at 10 uM. In kind it is functional, HepG2.
As for `CN1CCN(C(=O)c2cc(C#N)cn2C)c2ccccc2C1`, the INHIBITION is -59.5%.
On to `Cc1cc2c(N3CCCC(OCc4cccnc4)C3)ncnc2s1` (configuration not stated), for which the INHIBITION is on record as 85.2%.
As for `CCS(=O)(=O)CCN1CCN(C(C)c2cccnc2)CC1` (configuration not stated), the INHIBITION is recorded as 24.2%.
On to `Cc1noc(C)c1CN1C[C@@H](NS(=O)(=O)N(C)C)[C@H](C(C)C)C1`, for which the INHIBITION is listed as 24.3%.
Next, `CN1CCC2(CC1)CN(C(=O)c1ccncc1)Cc1ccccc12`: 57.9%; `CC1CN(CC(=O)NCc2ccccn2)CCN1Cc1nccn1C` (configuration not stated): -20.19%; `c1ccc(CN2CCO[C@H]3[C@H](OCCN4CCCC4)CC[C@@H]32)nc1`: 26.8%.
For `CNC(=O)C1(CCCc2ccccn2)CN(Cc2scnc2C)C1`, the INHIBITION is on record as 30.4%.
In the case of `Cn1ccc(C(=O)NCCOc2ccc3c(c2)OCO3)cc1=O`, the INHIBITION is listed as -3.54%.
`CCCc1nc(N2Cc3cnn(Cc4ccc(F)cc4)c3C2)no1`: the INHIBITION came out at 26.1%.
Regarding `Cc1ccc(C(=O)NC(CN2CCCC2=O)c2ccccc2)cn1` (configuration not stated), the INHIBITION was 15.3%.
Consider `Cc1ccc(NC2CCN(C(=O)CCc3ccsc3)CC2)nn1`, for which the INHIBITION came to -59.4%.
As to `COCCNC(=O)[C@H]1CN(Cc2csc(C)n2)C[C@H]2OCC[C@@H]12`, the INHIBITION worked out at 24.9%.
Turning to `Cc1ccc(-c2ccnc(N(C)CC3CCCN3C)n2)c(C)n1` (configuration not stated), the INHIBITION was determined as 10.6%.
Regarding `Cc1cc(C)nc(N(C)CCn2ccnc2C)n1`, the INHIBITION is -45.7%.
For `CN(Cc1cccc(Cl)c1)S(=O)(=O)N1CCOCC1`, the INHIBITION is on record as -14.2%.
On to `CNCc1cnc(Nc2ccccc2)nc1`, for which the INHIBITION was 39.9%.
With `Cn1nc(C(=O)N2CCOCC2)cc1C(=O)Nc1c(Cl)cccc1Cl`, the INHIBITION is reported as 51.6%.
Take `Cc1cc(C)c(CNC(=O)N(C)Cc2ccc(F)cc2)c(=O)[nH]1`: the INHIBITION is on record as 7.27%.
Regarding `Cc1ccccc1CCNC(=O)C1CC(=O)N(CC(F)(F)F)C1` (configuration not stated), the INHIBITION came to 55.5%.
Next, `Cc1ncsc1CN1CCn2c(COCC3CC3)cnc2C1C` (configuration not stated): 18.5%; `Cc1nc(C)c(C(C)NCc2c(C(C)C)nn(C)c2N(C)C)s1` (configuration not stated): 1.2%.
Regarding `O=C(O)c1ccc(C2CCCN(C(=O)c3ccc[nH]3)C2)cc1` (configuration not stated), the INHIBITION stood at 36.8%.
As for `O=C1COC2(CCN(Cc3ccsc3)CC2)CN1`, the INHIBITION is reported as 24.9%.
Regarding `C[C@@H]1CN(C(=O)C2CCOCC2)C[C@]12CCN(c1cccnc1)C2=O`, the INHIBITION is recorded as 18.5%.
As to `O=C1CC2(CCN(C(=O)c3ccncc3)CC2)Oc2c(Cl)cc(Cl)cc21`, the INHIBITION stood at -29%.
With `CCn1cnnc1CNC(=O)N(C)Cc1ccc2c(c1)OCO2`, the INHIBITION was determined as 59.4%.
As for `CC(C)c1ncncc1C(=O)N1CCN(Cc2ccccn2)CC1`, the INHIBITION is 5.9%.
For the molecule `c1ccc2c(c1)CC(n1ccnc1-c1cc3n(n1)CCNC3)CO2` (configuration not stated), the INHIBITION was determined as 43.9%.
Next, `O[C@@]1(c2ccccn2)CC[C@H]2CN(Cc3cccc(Cl)c3Cl)C[C@H]21`: 61.4%.
As for `CCc1cnc(CN2CCC(N(C)Cc3noc(C4CC4)n3)C2)o1` (configuration not stated), the INHIBITION is on record as 23.4%.
Regarding `Cc1cc(C)c2nc(CN3CCC(CN)CC3)cc(O)c2c1`, the INHIBITION turned out to be 34.9%.
With `O=C(NC1CC1)N1CCOCC2(CCN(Cc3cccs3)C2)C1` (configuration not stated), the INHIBITION turned out to be -0.371%.
On to `COCC1CN(C(=O)c2cccc(C)n2)Cc2nccn2C1` (configuration not stated), for which the INHIBITION is 24%.
For the molecule `CC(NCCCN1CCCC1=O)c1ccc(F)cc1N(C)C` (configuration not stated), the INHIBITION was -2.75%.
On to `COCCOc1ncccc1NCc1nc2ccccc2n1C`, for which the INHIBITION stood at -16%.
Turning to `Cc1cnc(CNc2ncc(C)c(-c3cnn(C)c3)n2)cn1`, the INHIBITION is on record as 39.4%.
For `Cn1cc(N2C(=O)CC[C@@H]3[C@H]2CCN3Cc2nccs2)cn1`, the INHIBITION is 22.4%.
For `CCc1ccccc1OCC(=O)N1CCOCC1c1ncon1` (configuration not stated), the INHIBITION is recorded as 60.5%.
To `C=C(C)CN1CCN(Cc2cnc(-c3ccccc3C)nc2)CC1` belongs 9.93%.
Next, `COCc1ccc(CNc2cncc(-n3cccn3)n2)cc1`: -21.9%; `CCN(CC)c1nc(O)cc(C(C)n2ncc3ccccc3c2=O)n1` (configuration not stated): 0.45%; `O=C(c1cc(C2CC2)on1)N1CCCC(n2cncn2)C1` (configuration not stated): 56.6%.
Consider `Cc1ccc(CN2C(=O)CCC23CCC(NC2CCOC2)CC3)cc1` (configuration not stated), for which the INHIBITION stood at 35.8%.
For `COc1ccc(Cl)cc1CCNC(=O)NCc1ccncc1`, the INHIBITION is -23.5%.
Consider `Cc1cc(NCCNc2cccnc2)nc(N)n1`, for which the INHIBITION is 36.8%.
Next, `COC(=O)CC(NC(=O)c1ccc(OC)cc1OC)c1cccs1` (configuration not stated): 7.08%; `Cc1cccc(C(=O)N2CCN(S(C)(=O)=O)[C@@H](C)C2)c1C`: 40.3%.
`COc1ccc(-c2nnc(SC(C)C(=O)NC3CC3)[nH]2)c(OC)c1` (configuration not stated): the INHIBITION amounted to 37.1%.
With `Cc1cc(S(=O)(=O)NCC(C)(C)N)c(F)cc1F`, the INHIBITION was 48.8%.
In the case of `Cc1cccc(OCCCNC(=O)NC(C)c2nncn2C)c1` (configuration not stated), the INHIBITION is on record as 15.9%.
On to `CCC(=O)N1CCCC1c1nccnc1Nc1ncccn1` (configuration not stated), for which the INHIBITION is recorded as 42.6%.
`Cc1cnn(C2CCCN(C(=O)c3ccc(N(C)C)nn3)C2)c1` (configuration not stated): the INHIBITION is on record as 11.6%.
Regarding `CN(C)C1CCC2(CCN(Cc3cccnc3)CC2)c2ccccc21` (configuration not stated), the INHIBITION came to 50.4%.
Consider `CCOc1cc(=O)n2c(c1C(=O)OCc1ccc(OC)cc1)CCCC2`, for which the INHIBITION is on record as 27.6%.
Take `O=C(NCc1nnc2ccccn12)N1CCOC(c2cccs2)C1` (configuration not stated): the INHIBITION is reported as 63.5%.
To `CCNc1nc2c(s1)C(=O)CN(C(=O)NCc1ccccc1)C2` belongs 66.4%; to `Cc1cc(F)ccc1N1CCCC(NC(=O)CCCn2ccnc2)C1` (configuration not stated), 70.1%.
Take `CC(C)c1nn(C)c(N(C)C)c1CNCc1ccc(CO)c(F)c1`: the INHIBITION is 23.7%.
Next, `COCCN(C)C[C@@H]1CN(C(=O)c2sc3ccccc3c2C)C[C@@H]1CO`: 17.6%; `Cc1c(Br)c(C(=O)NC(C)c2ccccc2)nn1C` (configuration not stated): -38.2%; `CNC(=O)N1CCc2cc(C(=O)NCC3CC3)c(NC(C)C)nc2CC1`: -114%.
Next, `CNS(=O)(=O)c1cccc(C(C)NCc2cccc(C)c2C)c1` (configuration not stated): 52.6%.
On to `Cc1nc(Nc2nnc(C)s2)cc(C2CCCN2)n1` (configuration not stated), for which the INHIBITION turned out to be -24.595%.
As to `COc1cc(C(=O)N2CCC(c3n[nH]c(C)n3)CC2)cc(OC)c1C`, the INHIBITION came to 0.914%.
For `CC(NCc1cccc(COC2CCCC2)c1)c1cnn(C)c1` (configuration not stated), the INHIBITION was determined as -0.448%.
Regarding `O=C(O)c1ccc(CN2CCC(c3ccnc4ccnn34)CC2)cc1`, the INHIBITION stood at 13.5%.
